The values below come from ChEMBL document CHEMBL5724796, “Tm Shift (DSF) assay results for EUbOPEN Chemogenomics Library” (2024).

“And” between values parts separate entries of the source, which are not always exact repeats. Identical values can stand only once.

One assay deals with Casein kinase I isoform delta (Homo sapiens) (UniProt P48730). The note with it: Compound concentration 20.0 uM.
Casein kinase I isoform delta (Homo sapiens), sequence (P48730 whole entry, looked up, canonical isoform): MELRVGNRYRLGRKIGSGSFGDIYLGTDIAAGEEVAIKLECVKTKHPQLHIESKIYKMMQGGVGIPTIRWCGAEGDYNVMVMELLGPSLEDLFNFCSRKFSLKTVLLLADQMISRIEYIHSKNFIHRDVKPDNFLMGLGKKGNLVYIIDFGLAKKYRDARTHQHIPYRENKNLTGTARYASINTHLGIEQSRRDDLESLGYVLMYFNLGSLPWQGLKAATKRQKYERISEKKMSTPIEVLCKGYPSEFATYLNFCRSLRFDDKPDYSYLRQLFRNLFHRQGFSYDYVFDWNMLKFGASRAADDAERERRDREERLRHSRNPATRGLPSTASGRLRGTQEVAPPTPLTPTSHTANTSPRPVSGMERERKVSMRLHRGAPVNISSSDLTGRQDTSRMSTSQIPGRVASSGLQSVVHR
In general, ΔTm refers to the shift of the melting midpoint relative to a reference. For the compound `CC(C)(C)NS(=O)(=O)c1ccc(NC(=O)[C@H](Cc2ccccc2)NC(=O)c2ccc(F)cc2)cc1`, the ΔTm was 0.21 °C.

As for `CC(C)(C)OC(=O)NCCCCCN(CCc1ccccc1)C(=O)n1cc(-c2ccc(OC(F)(F)F)cc2)nn1`, the ΔTm was -1.51 °C.

Turning to `O=C(CN1CCN(c2ccc(F)cn2)CC1)Nc1nc2c(s1)CCCC2`, the ΔTm is -0.25 °C.

Turning to `C[C@H](Nc1cc(Cl)nc2c1cnn2[C@@H]1O[C@H](COP(=O)(O)CP(=O)(O)O)[C@@H](O)[C@H]1O)c1ccccc1F`, the shift in melting temperature (ΔTm) was 0.27 °C.

As to `OC[C@H]1O[C@@H](c2ccc(F)c(Cc3cc4ccccc4s3)c2)[C@H](O)[C@@H](O)[C@@H]1O`, the shift in melting temperature (ΔTm) is -0.29 °C.

`CCn1ncc2c(NC3CCOCC3)c(-c3nnc(Cc4sc(C)nc4C)o3)cnc21`: the ΔTm worked out at 0.21 °C.

For `O=c1[nH][nH]c(=O)c2cc(OCc3ccccc3F)ccc12`, the ΔTm was -6.69 °C.

Turning to `Cc1cc(Cl)cc(-c2c3sc(CN4C(=O)C5C(C4=O)C5(C)C)cc3nn2C)c1OC1CCNCC1` (stereo not drawn), the thermal shift (ΔTm) is -0.45 °C.

Take `COc1cc(C(=O)NCC2(N(C)C)CCCC2)cc(OC)c1OCc1ccccc1`: the ΔTm is -0.21 °C.

Regarding `CNC(=O)N1CCc2c(c(N3CCCc4cc(-c5cnn(C)c5)c(C(F)F)cc43)nn2C2CCOCC2)C1`, the ΔTm is 0.34 °C.

Turning to `Nc1ccccc1NC(=O)c1ccc(CNc2nccc(-c3cccnc3)n2)cc1`, the ΔTm came out at 2.88 °C.

Turning to `CCCCCCCCCCCCCCCCNNC(=O)c1cccs1`, the shift in melting temperature (ΔTm) turned out to be 0.26 °C.

Regarding `CN1CCN2c3c(cccc31)[C@@H]1CN(CCCC(=O)c3ccc(F)cc3)CC[C@@H]12`, the ΔTm was -0.14 °C.

Regarding `Cn1ncc(-c2nn(C)c3ncnc(N4CCC4)c23)c1-c1ccc(C(F)(F)F)cc1`, the ΔTm is -0.3 °C.

As for `COc1cc2c(NC3CCN(C)CC3)cc(-c3ccc(C)o3)nc2cc1OCCCN1CCCC1`, the shift in melting temperature (ΔTm) came out at 0.17 °C.

Consider `O=C(NCCCc1ccccc1)c1cccc(-c2cc(O)c3ncccc3c2)c1`, for which the ΔTm was 0.06 °C.

As for `N=C(N)SCc1ccc(CN2C(=O)C(=O)c3cc(Br)cc(Br)c32)cc1`, the ΔTm is -2.52 °C.

Turning to `O=C(C[C@@H](C(F)F)n1ccc(F)n1)N1CCC(O)(Cn2cnc3c(cnn3-c3ccc(F)cc3)c2=O)CC1`, the thermal shift (ΔTm) amounted to 0.03 °C.

For `Cc1c(CN2CCC(Nc3ncnc4sc(CC(F)(F)F)cc34)CC2)ccc2[nH]c(C#N)cc12`, the shift in melting temperature (ΔTm) was determined as 1.22 °C.

Consider `N#Cc1ccc(-c2c3n(c4cccnc24)CCN(C2CC2)C3=O)cc1F`, for which the shift in melting temperature (ΔTm) was -0.26 °C.

For the compound `COc1cc2c(NC3CCN(C4CCCCC4)CC3)nc(N3CCCN(C(C)C)CC3)nc2cc1OCCCN1CCCCC1`, the ΔTm came to 0.1 °C.

Consider `CC(C)NCC(O)COC(Cn1c2ccccc2c2ccccc21)Cn1c2ccccc2c2ccccc21` (stereo not drawn), for which the ΔTm is -0.3 °C.

`N#Cc1ccc(-c2csc(NN=C3CCCC3)n2)cc1`: the ΔTm turned out to be 0.34 °C.

`O=C(NC[C@H](O)CN1CCc2ccccc2C1)c1cc(NC2COC2)ncn1`: the ΔTm was determined as 0.5 °C.

In the case of `CC(C)c1ccc(-c2cc(=O)c3ccccc3o2)cc1`, the thermal shift (ΔTm) was 0.58 °C.

With `CC(C)NC(=O)c1ccc(OC(F)F)c(OCC2CC2)c1`, the ΔTm is -0.07 °C.

For `O=C(C1CC1)N1CC[C@@H](Cc2n[nH]c(=O)n2-c2ccc(-c3ccc4occc4c3)cc2)C1`, the ΔTm was 0.35 °C and -0.18 °C.

Turning to `CCCCCCCCCCCCCC(=S)NCCCC[C@H](NC(=O)OCc1ccccc1)C(=O)Nc1ccccc1`, the thermal shift (ΔTm) is 0.13 °C.

Turning to `CCNC(=O)c1noc(-c2cc(C(C)C)c(O)cc2O)c1-c1ccc(CN2CCOCC2)cc1`, the thermal shift (ΔTm) was found to be 0.41 °C.

Regarding `Cn1ncc2c(-c3c(-c4ccc(F)cn4)nn4c3COC(C)(C)C4)ccnc21`, the ΔTm turned out to be 1.41 °C.

On to `CCCCNc1cc(C(=O)O)cc(S(N)(=O)=O)c1Oc1ccccc1`, for which the ΔTm came out at 0.17 °C.

On to `CN(C)CCCCC(=O)Nc1ccc(NC(=S)NC(=O)c2ccc(C(C)(C)C)cc2)cc1`, for which the shift in melting temperature (ΔTm) worked out at 0.69 °C.

`CC(C)C(=O)c1c(C(C)C)nn2ccccc12`: the thermal shift (ΔTm) is 0.19 °C.

`Cc1nn(CC(F)(F)F)cc1Nc1ncc(Br)c(NCc2ccc(S(N)(=O)=O)cc2)n1`: the shift in melting temperature (ΔTm) turned out to be 0.99 °C.

As for `NS(=O)(=O)OC[C@H]1C[C@@H](Nc2ncncc2C(=O)c2ccn(Cc3cccc(Br)c3)n2)C[C@@H]1O`, the ΔTm turned out to be 0.64 °C.

Turning to `Cc1ncc(Cl)cc1NCc1ccc(C(=O)N[C@@H](CC2CCCC2)C(=O)NC2CC2)s1`, the ΔTm was -0.05 °C.

On to `Cc1noc(C)c1-c1cc(Cl)c(Nc2ccccc2C(=O)O)c(Cl)c1`, for which the ΔTm is -0.64 °C.

For the compound `CC(=O)NCC(=O)N1CCC[C@@H]1B(O)O`, the ΔTm was -0.18 °C.

On to `C[C@@H](Nc1nc2c(cnn2C2CCCC2)c(=O)[nH]1)C(=O)N1CC[C@H](F)C1`, for which the ΔTm was -0.33 °C.

In a further assay the target is Glycogen synthase kinase-3 beta (Homo sapiens) (UniProt P49841). The conditions noted are these: Compound concentration 20.0 uM.
Glycogen synthase kinase-3 beta (Homo sapiens), sequence (P49841 whole entry, looked up): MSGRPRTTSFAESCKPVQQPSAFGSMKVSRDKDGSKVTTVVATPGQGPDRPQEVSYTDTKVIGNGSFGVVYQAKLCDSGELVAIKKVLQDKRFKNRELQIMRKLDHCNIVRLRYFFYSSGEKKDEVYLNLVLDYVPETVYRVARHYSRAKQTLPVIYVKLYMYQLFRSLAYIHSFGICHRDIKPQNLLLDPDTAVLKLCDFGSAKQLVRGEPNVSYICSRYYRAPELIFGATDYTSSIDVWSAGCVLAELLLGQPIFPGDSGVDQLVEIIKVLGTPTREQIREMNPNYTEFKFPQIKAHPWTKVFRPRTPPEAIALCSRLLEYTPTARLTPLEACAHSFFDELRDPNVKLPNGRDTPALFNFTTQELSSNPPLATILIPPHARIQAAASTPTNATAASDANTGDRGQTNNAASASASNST
In the case of `CC(C)(C)NS(=O)(=O)c1ccc(NC(=O)[C@H](Cc2ccccc2)NC(=O)c2ccc(F)cc2)cc1`, the thermal shift (ΔTm) was 2.59 °C.

As to `CC(C)(C)OC(=O)NCCCCCN(CCc1ccccc1)C(=O)n1cc(-c2ccc(OC(F)(F)F)cc2)nn1`, the thermal shift (ΔTm) is -2.3 °C.

`O=C(CN1CCN(c2ccc(F)cn2)CC1)Nc1nc2c(s1)CCCC2`: the ΔTm was determined as 0.02 °C.

As to `C[C@H](Nc1cc(Cl)nc2c1cnn2[C@@H]1O[C@H](COP(=O)(O)CP(=O)(O)O)[C@@H](O)[C@H]1O)c1ccccc1F`, the thermal shift (ΔTm) came out at 1 °C.

On to `OC[C@H]1O[C@@H](c2ccc(F)c(Cc3cc4ccccc4s3)c2)[C@H](O)[C@@H](O)[C@@H]1O`, for which the thermal shift (ΔTm) is -0.62 °C.

With `CCn1ncc2c(NC3CCOCC3)c(-c3nnc(Cc4sc(C)nc4C)o3)cnc21`, the shift in melting temperature (ΔTm) is -0.23 °C.

Take `O=c1[nH][nH]c(=O)c2cc(OCc3ccccc3F)ccc12`: the thermal shift (ΔTm) amounted to 1.24 °C.

`Cc1cc(Cl)cc(-c2c3sc(CN4C(=O)C5C(C4=O)C5(C)C)cc3nn2C)c1OC1CCNCC1` (stereo not drawn): the thermal shift (ΔTm) was -0.24 °C.

Consider `COc1cc(C(=O)NCC2(N(C)C)CCCC2)cc(OC)c1OCc1ccccc1`, for which the ΔTm is -0.01 °C.

As for `CNC(=O)N1CCc2c(c(N3CCCc4cc(-c5cnn(C)c5)c(C(F)F)cc43)nn2C2CCOCC2)C1`, the shift in melting temperature (ΔTm) was -0.47 °C.

On to `Nc1ccccc1NC(=O)c1ccc(CNc2nccc(-c3cccnc3)n2)cc1`, for which the thermal shift (ΔTm) amounted to 0.76 °C.

Take `CCCCCCCCCCCCCCCCNNC(=O)c1cccs1`: the ΔTm is -1.02 °C.

For `CN1CCN2c3c(cccc31)[C@@H]1CN(CCCC(=O)c3ccc(F)cc3)CC[C@@H]12`, the thermal shift (ΔTm) is -0.53 °C.

Turning to `Cn1ncc(-c2nn(C)c3ncnc(N4CCC4)c23)c1-c1ccc(C(F)(F)F)cc1`, the thermal shift (ΔTm) is -1.09 °C.

Take `COc1cc2c(NC3CCN(C)CC3)cc(-c3ccc(C)o3)nc2cc1OCCCN1CCCC1`: the ΔTm was 0.49 °C.

`O=C(NCCCc1ccccc1)c1cccc(-c2cc(O)c3ncccc3c2)c1`: the ΔTm amounted to 0.84 °C.

Turning to `N=C(N)SCc1ccc(CN2C(=O)C(=O)c3cc(Br)cc(Br)c32)cc1`, the ΔTm was -2.8 °C.

Turning to `O=C(C[C@@H](C(F)F)n1ccc(F)n1)N1CCC(O)(Cn2cnc3c(cnn3-c3ccc(F)cc3)c2=O)CC1`, the ΔTm is -0.6 °C.

Take `Cc1c(CN2CCC(Nc3ncnc4sc(CC(F)(F)F)cc34)CC2)ccc2[nH]c(C#N)cc12`: the ΔTm was -1.43 °C.

On to `N#Cc1ccc(-c2c3n(c4cccnc24)CCN(C2CC2)C3=O)cc1F`, for which the thermal shift (ΔTm) stood at 1.8 °C.

As to `COc1cc2c(NC3CCN(C4CCCCC4)CC3)nc(N3CCCN(C(C)C)CC3)nc2cc1OCCCN1CCCCC1`, the thermal shift (ΔTm) is 0.08 °C.

Turning to `CC(C)NCC(O)COC(Cn1c2ccccc2c2ccccc21)Cn1c2ccccc2c2ccccc21` (stereo not drawn), the ΔTm was -5.02 °C.

`N#Cc1ccc(-c2csc(NN=C3CCCC3)n2)cc1`: the ΔTm was -3.93 °C.

On to `O=C(NC[C@H](O)CN1CCc2ccccc2C1)c1cc(NC2COC2)ncn1`, for which the ΔTm is -0.25 °C.

As to `CC(C)c1ccc(-c2cc(=O)c3ccccc3o2)cc1`, the ΔTm is 0 °C.

As to `CC(C)NC(=O)c1ccc(OC(F)F)c(OCC2CC2)c1`, the ΔTm was -0.46 °C.

`O=C(C1CC1)N1CC[C@@H](Cc2n[nH]c(=O)n2-c2ccc(-c3ccc4occc4c3)cc2)C1`: the thermal shift (ΔTm) was -0.54 °C and 0.29 °C.

With `CCCCCCCCCCCCCC(=S)NCCCC[C@H](NC(=O)OCc1ccccc1)C(=O)Nc1ccccc1`, the ΔTm came out at 0.6 °C.

On to `CCNC(=O)c1noc(-c2cc(C(C)C)c(O)cc2O)c1-c1ccc(CN2CCOCC2)cc1`, for which the ΔTm came to 0.48 °C.

Consider `Cn1ncc2c(-c3c(-c4ccc(F)cn4)nn4c3COC(C)(C)C4)ccnc21`, for which the ΔTm was -0.58 °C.

On to `CCCCNc1cc(C(=O)O)cc(S(N)(=O)=O)c1Oc1ccccc1`, for which the ΔTm was -0.41 °C.

With `CN(C)CCCCC(=O)Nc1ccc(NC(=S)NC(=O)c2ccc(C(C)(C)C)cc2)cc1`, the ΔTm was determined as 1.54 °C.

For the compound `CC(C)C(=O)c1c(C(C)C)nn2ccccc12`, the ΔTm was -0.21 °C.

For `Cc1nn(CC(F)(F)F)cc1Nc1ncc(Br)c(NCc2ccc(S(N)(=O)=O)cc2)n1`, the ΔTm was -0.15 °C.

Regarding `NS(=O)(=O)OC[C@H]1C[C@@H](Nc2ncncc2C(=O)c2ccn(Cc3cccc(Br)c3)n2)C[C@@H]1O`, the shift in melting temperature (ΔTm) worked out at 1.22 °C.

In the case of `Cc1ncc(Cl)cc1NCc1ccc(C(=O)N[C@@H](CC2CCCC2)C(=O)NC2CC2)s1`, the thermal shift (ΔTm) was 10.5 °C.

Regarding `Cc1noc(C)c1-c1cc(Cl)c(Nc2ccccc2C(=O)O)c(Cl)c1`, the thermal shift (ΔTm) was -0.39 °C.

Consider `CC(=O)NCC(=O)N1CCC[C@@H]1B(O)O`, for which the thermal shift (ΔTm) was -0.78 °C.

For the compound `C[C@@H](Nc1nc2c(cnn2C2CCCC2)c(=O)[nH]1)C(=O)N1CC[C@H](F)C1`, the thermal shift (ΔTm) worked out at 1.37 °C.
